Assay results from PubChem BioAssay (NCATS).
Results filed as inconclusive are left out. Calls of active or inactive are those of the source. Unless noted, calls follow the shape of the dose curve; as a rule, active = well fitted curve in the direction sought with a large enough effect; inconclusive = small, poorly fitted or top-dose-only effect, or another doubt; inactive = no such curve, though single readings can be large; an effect the other way counts as inactive or inconclusive.

Key:
[1] = qHTS for differential inhibitors of proliferation of Plasmodium falciparum line D10 (AID 1877);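 also: parasites grown with compound for 72 h before DNA staining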; also: potency is read from the fitted curve at half-maximal effect
[2] = qHTS for differential inhibitors of proliferation of Plasmodium falciparum line Dd2 (AID 1882); conditions: Potency: Plasmodium falciparum Dd2 proliferation inhibition;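 also: series mostly up to about 29 µM; compound exposure of 72 h on infected erythrocytes; nearly all actives have a fitted effect of over 65% in size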
Summary of the method: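 RBC culture, 0.3% parasitemia / 2.5% Hct final; cpd added by pin tool in DMSO; 72 h, 37 C, 5% CO2; lysis buffer + SYBR Green I, o/n RT dark; FI 485/535; norm. to artemisinin 0.29 uM and DMSO.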

[3] = qHTS for differential inhibitors of proliferation of Plasmodium falciparum line HB3 (AID 1886); conditions: Potency: Plasmodium falciparum HB3 proliferation inhibition;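 also: parasites grown with compound for 72 h before SYBR Green readout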; also: potency is read from the fitted curve at half-maximal effect
[4] = qHTS Assay for Modulators of Human Peripheral Myelin Protein 22 (PMP22) Expression/Activity (AID 1967; active = well fitted curve in the direction sought with a large enough effect in the signal ratio; the % refers to the signal ratio)
Summary of the method: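 Engineered MSC80 cells, Pmp22-promoter green and EF-alpha red luciferase reporters; 24h compound treatment at 37 °C. Concentration-response fits on green, red and ratio signals, each overlap-corrected, with %Activity normalized to untreated wells.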

[5] = target: Ferritin light chain (Equus caballus) (UniProt P02791); test: qHTS Validation Assay for Identification of Novel General Anesthetics (AID 2323); also: series mostly up to about 77 µM
Summary of the method: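 Normalized fluorescence response, scaled between free 1-AMA and 1-AMA/apoferritin complex, fitted to a four-parameter Hill equation for concentration-effect values. Binding mix: 10 uM horse-spleen apoferritin, 50% saturated 1-AMA in PBS; read 380/535 nm after 10 min.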

[6] = target: ATP-dependent DNA helicase Q1 (Homo sapiens) (UniProt P46063); test: qHTS Validation Assay for Inhibitors of RecQ-Like Dna Helicase 1 (RECQ1) (AID 2353)
Summary of the method: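 RECQ1T1 50 nM; forked duplex (20 bp + 30-nt ss tails) 200 nM, ATP 2 mM final; pH 8.0, 2 mM MgCl2, 2.5 ug/ml poly(dI-dC); 15 min compound preincubation; discontinuous kinetic read over 2 h at RT.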

[7] = target: RecQ-like DNA helicase BLM (Homo sapiens) (UniProt P54132); test: qHTS Validation Assay for Inhibitors of Bloom's syndrome helicase (BLM) (AID 2364); also: potency is read from the fitted curve at half-maximal effect
Summary of the method: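 Forked 20-bp duplex substrate (200 nM, TAMRA/BHQ-2) plus 2 mM ATP added after 15 min compound preincubation with 50 nM enzyme, pH 8.0, poly(dI-dC) 2.5 ug/ml. Strand separation followed by fluorescence (525/598 nm) over 2 h, normalized to enzyme-free and DMSO controls.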

[8] = qHTS for differential inhibitors of proliferation of Plasmodium falciparum line W2 (AID 1883); conditions: Potency: Plasmodium falciparum W2 proliferation inhibition;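 also: parasites grown with compound for 72 h before lysis and staining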; also: potency is read from the fitted curve at half-maximal effect

Measured: Potency

Chain of Ferritin light chain (Equus caballus) (P02791 2-175 limits assumed): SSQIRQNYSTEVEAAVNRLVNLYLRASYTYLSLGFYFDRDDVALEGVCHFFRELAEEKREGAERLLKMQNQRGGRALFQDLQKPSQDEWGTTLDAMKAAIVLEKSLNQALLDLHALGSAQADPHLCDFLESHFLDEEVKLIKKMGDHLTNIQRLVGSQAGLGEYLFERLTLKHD
Chain of ATP-dependent DNA helicase Q1 (Homo sapiens) (P46063 whole entry, looked up): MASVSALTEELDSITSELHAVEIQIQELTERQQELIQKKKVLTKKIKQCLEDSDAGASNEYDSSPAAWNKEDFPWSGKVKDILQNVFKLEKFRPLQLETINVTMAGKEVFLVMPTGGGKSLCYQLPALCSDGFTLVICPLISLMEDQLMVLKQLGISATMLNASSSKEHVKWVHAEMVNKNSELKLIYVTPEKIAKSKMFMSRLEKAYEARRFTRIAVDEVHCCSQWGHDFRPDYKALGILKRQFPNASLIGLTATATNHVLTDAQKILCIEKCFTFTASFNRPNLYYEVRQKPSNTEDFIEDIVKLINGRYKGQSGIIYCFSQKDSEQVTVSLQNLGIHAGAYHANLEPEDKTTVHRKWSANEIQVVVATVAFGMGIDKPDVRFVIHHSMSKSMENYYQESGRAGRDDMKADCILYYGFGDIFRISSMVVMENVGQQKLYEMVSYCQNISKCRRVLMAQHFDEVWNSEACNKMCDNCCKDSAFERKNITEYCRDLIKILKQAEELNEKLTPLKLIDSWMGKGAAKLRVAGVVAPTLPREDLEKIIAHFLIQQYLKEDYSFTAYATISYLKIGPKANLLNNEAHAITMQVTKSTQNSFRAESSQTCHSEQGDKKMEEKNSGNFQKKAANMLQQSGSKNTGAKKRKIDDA
Chain of RecQ-like DNA helicase BLM (Homo sapiens) (P54132 whole entry, looked up): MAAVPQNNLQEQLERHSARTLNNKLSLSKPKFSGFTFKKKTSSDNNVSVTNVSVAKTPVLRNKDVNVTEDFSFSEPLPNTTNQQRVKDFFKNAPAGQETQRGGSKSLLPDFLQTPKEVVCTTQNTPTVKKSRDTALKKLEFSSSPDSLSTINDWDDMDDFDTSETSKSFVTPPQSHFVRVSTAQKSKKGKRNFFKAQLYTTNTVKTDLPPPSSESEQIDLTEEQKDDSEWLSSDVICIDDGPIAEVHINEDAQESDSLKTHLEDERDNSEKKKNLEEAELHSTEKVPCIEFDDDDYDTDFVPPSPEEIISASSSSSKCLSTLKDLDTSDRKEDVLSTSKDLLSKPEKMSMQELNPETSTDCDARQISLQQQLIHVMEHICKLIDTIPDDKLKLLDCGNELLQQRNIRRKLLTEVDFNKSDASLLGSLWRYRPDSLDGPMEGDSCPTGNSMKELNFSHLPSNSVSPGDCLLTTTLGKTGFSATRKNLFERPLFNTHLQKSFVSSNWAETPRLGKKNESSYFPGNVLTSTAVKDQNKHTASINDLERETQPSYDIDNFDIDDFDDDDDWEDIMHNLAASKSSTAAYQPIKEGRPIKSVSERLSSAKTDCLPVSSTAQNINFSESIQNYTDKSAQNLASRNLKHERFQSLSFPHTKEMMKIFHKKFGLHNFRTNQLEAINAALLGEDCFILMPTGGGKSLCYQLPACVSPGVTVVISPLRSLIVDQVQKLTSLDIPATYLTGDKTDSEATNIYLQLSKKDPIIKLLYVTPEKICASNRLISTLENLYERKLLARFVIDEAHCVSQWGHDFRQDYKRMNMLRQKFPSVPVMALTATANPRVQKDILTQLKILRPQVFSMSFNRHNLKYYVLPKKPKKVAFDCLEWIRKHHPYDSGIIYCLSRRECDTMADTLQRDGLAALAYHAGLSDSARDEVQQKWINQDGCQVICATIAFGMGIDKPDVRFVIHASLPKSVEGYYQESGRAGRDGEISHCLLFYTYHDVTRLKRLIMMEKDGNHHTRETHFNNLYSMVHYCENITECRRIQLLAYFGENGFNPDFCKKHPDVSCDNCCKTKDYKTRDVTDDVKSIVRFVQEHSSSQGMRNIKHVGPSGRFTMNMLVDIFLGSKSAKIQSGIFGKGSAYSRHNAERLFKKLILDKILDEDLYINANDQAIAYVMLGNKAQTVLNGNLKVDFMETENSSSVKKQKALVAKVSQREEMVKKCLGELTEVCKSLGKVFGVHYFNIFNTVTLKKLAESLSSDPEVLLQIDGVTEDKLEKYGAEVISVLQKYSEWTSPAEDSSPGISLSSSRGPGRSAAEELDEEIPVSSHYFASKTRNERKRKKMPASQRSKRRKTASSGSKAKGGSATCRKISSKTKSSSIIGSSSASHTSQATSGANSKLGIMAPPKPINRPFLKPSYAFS

C#CC(N)CCC(=O)O (stereo not given)
not listed: [8]
inactive: all other assays above

O=C(O)/C(=C/c1c(C(=O)O)[nH]c2cc(Cl)cc(Cl)c12)c1ccccc1
inactive: [1] | [2] | [3] | [5] | [6]

O=c1onc2n1-c1cc(Br)ccc1OC2
inactive: [1] | [2] | [3] | [5] | [6]

NC(=O)c1cc[n+](CC2=C(C(=O)O)N3C(=O)[C@@H](NC(=O)[C@@H](c4ccccc4)S(=O)(=O)[O-])[C@H]3SC2)cc1
not listed: [8]
inactive: all other assays above

O=C(O)c1cc2cc(F)ccc2[nH]1
not listed: [3] | [8]
inactive: all other assays above

CNCCNS(=O)(=O)c1cccc2cnccc12
not listed: [4] | [8]
inactive: all other assays above

Oc1cc(O)c2c(c1)O[C@H](c1ccc(O)c(O)c1)[C@@H](O)C2
inactive: [1] | [2] | [3] | [5] | [6]

COc1ccc(C(=O)NCc2cccnc2)cc1C(=O)NCc1cccnc1
not listed: [7] | [8]
inactive: all other assays above

COc1cc(N)c(Cl)cc1C(=O)OCCN1CCCCC1
not listed: [8]
inactive: all other assays above

N#Cc1cc2nc(O)c(O)nc2cc1[N+](=O)[O-]
not listed: [7] | [8]
inactive: all other assays above

c1ccc(C2CN3CCSC3=N2)cc1 (stereo not given)
inactive: [1] | [2] | [3] | [5] | [7]

O=c1[nH]c2cc(Cl)ccc2c(O)c1-c1ccc(Oc2ccccc2)cc1
not listed: [7] | [8]
inactive: all other assays above

N=C(N)SCCc1cnc[nH]1
not listed: [8]
inactive: all other assays above

COC1(C2=NCCN2)COc2ccccc2O1 (stereo not given)
not listed: [7] | [8]
inactive: all other assays above

CC#CCOC(=O)c1c(C)nc2sc3c(c2c1N)CCC(O)C3 (stereo not given)
inactive: [1] | [2] | [3] | [6]

CCCCCCCCCCC/C=C\C(C)(C)/C=C\CCCC(=O)O
inactive: [1] | [2] | [3] | [4]
active: [7] 25.1 µM

NCCCNCCCCNCCCN
not listed: [4] | [8]
inactive: all other assays above

CCCc1c(-c2ccc(O)cc2)nn(-c2ccc(O)cc2)c1-c1ccc(O)cc1
inactive: [1] | [2] | [3] | [5] | [6]

CNC(=O)c1cc2c(cn1)[nH]c1ccccc12
active: [8] 12.6 µM
inactive: [1] | [2] | [5] | [7]

CCCCOc1cc(CC2CNC(=O)N2)ccc1OC (stereo not given)
not listed: [8]
inactive: all other assays above

N#CC(C#N)=C(N)/C(C#N)=C/c1ccc(O)cc1
inactive: [1] | [2] | [8] | [5] | [6]

COc1cc2c(CCNC(C)=O)c[nH]c2cc1O
not listed: [8]
inactive: all other assays above

O=C(O)Cc1ccc(O)c(O)c1
inactive: [1] | [2] | [3] | [5] | [6]

CC(N)(Cc1ccc(O)c(O)c1)C(=O)O (stereo not given)
inactive: [1] | [2] | [3] | [5] | [6]

Nc1ncnc2c1ncn2C1CCCO1 (stereo not given)
inactive: [1] | [2] | [3] | [5] | [6]

CCSC(=N)N
not listed: [7] | [8]
inactive: all other assays above

CCCCCC[C@@H]([C@@H](C)O)n1cnc2c(N)ncnc21
not listed: [7] | [8]
inactive: all other assays above

Clc1nccc2c1ccc1ccccc12
not listed: [4] | [8]
inactive: all other assays above

CC1CCN(CC[C@H]2CCCN2S(=O)(=O)c2cccc(O)c2)CC1
active: [8] 8.91 µM
not listed: [2] | [7]
inactive: all other assays above

Cn1c(=O)c2[nH]c(C3CCCC3)nc2n(C)c1=O
inactive: [1] | [2] | [5] | [6] | [7]

OCC1NCC(O)C(O)C1O (stereo not given)
not listed: [2]
inactive: all other assays above

NC(C(=O)N[C@@H]1C(=O)N2C(C(=O)O)=C(Cl)CS[C@H]12)c1ccccc1 (stereo not given in full)
not listed: [2] | [7]
inactive: all other assays above

CCOC(=O)C12CC1/C(=N/O)c1ccccc1O2 (stereo not given)
inactive: [1] | [8] | [3] | [5] | [6]

CCCn1c(=O)c2[nH]c(-c3ccc(S(=O)(=O)O)cc3)nc2n(CCC)c1=O
inactive: [1] | [2] | [4] | [6] | [7]

O=C1Cc2c([nH]c3ccc(Br)cc23)-c2ccccc2N1
inactive: [5] | [6]
active: [1] 11.2 µM | [8] 10 µM | [3] 12.6 µM

COc1ccc(NC(=O)c2ccc(-c3ccc(-c4noc(C)n4)cc3C)cc2)cc1N1CCN(C)CC1
inactive: [5] | [6] | [7]
active: [1] 2.51 µM | [8] 3.98 µM | [3] 2.82 µM

CC(C)C[C@H](NC(=O)C1OC1C(=O)O)C(=O)NCCCCN=C(N)N (stereo not given in full)
active: [1] 3.55 µM | [8] 2.51 µM | [3] 2.51 µM
inactive: [4] | [5] | [6]

CC[N+](CC)(CC)CC(=O)Nc1c(C)cccc1C
not listed: [2] | [7]
inactive: all other assays above

CC(C)NCC(O)COc1ccc(CC(N)=O)cc1 (stereo not given)
not listed: [2] | [6]
inactive: all other assays above

Nc1ncnc2c1ncn2C1CCCC1
inactive: [1] | [2] | [5] | [6]

CC(N)=NCCCC[C@@H](N)C(=O)O
not listed: [2] | [7]
inactive: all other assays above

CC[C@@H]1Cc2cc(O)ccc2C2=C1c1ccc(O)cc1C[C@H]2CC
active: [1] 11.2 µM | [8] 4.47 µM | [3] 11.2 µM
inactive: [5] | [6]

Oc1ccc(Cn2cc[nH]c2=S)cc1
not listed: [2] | [7]
inactive: all other assays above

CN(C)CCC(c1ccc(Br)cc1)c1ccccn1 (stereo not given)
active: [8] 0.891 µM
not listed: [2] | [6]
inactive: all other assays above

O=[N+]([O-])c1cccc2c(Br)[nH]nc12
not listed: [2] | [7]
inactive: all other assays above

O=C(O)c1cccnc1C(=O)O
not listed: [2] | [7]
inactive: all other assays above

O=C(O)/C=C/c1ccc(O)c(O)c1
not listed: [2] | [4]
inactive: all other assays above

O=C(O)C1=CCCNC1
not listed: [2] | [7]
inactive: all other assays above

CC1CNCCN1S(=O)(=O)c1cccc2cnccc12 (stereo not given)
active: [8] 7.08 µM
not listed: [2] | [4]
inactive: all other assays above

NS(=O)(=O)c1cccc2c1c([N+](=O)[O-])cc1nc(O)c(O)nc12
active: [8] 11.2 µM
not listed: [2] | [7]
inactive: all other assays above

Cc1nc(N=Nc2ccc(C(=O)O)cc2)c(COP(=O)(O)O)c(C=O)c1O
inactive: [1] | [8] | [3] | [5] | [6]

Nc1ccc(-c2ccc3ccccc3n2)cc1
inactive: [1] | [2] | [5]

O=c1[nH]ccc2c(O)cccc12
inactive: [1] | [8] | [3] | [5] | [6]

N[C@H]1CONC1=O
inactive: [1] | [8] | [3] | [5]

Cc1cccc(C)c1OCC(N)C(C)C (stereo not given)
active: [8] 0.708 µM
not listed: [2] | [7]
inactive: all other assays above

O=C(O)Cc1c[nH]c2ccc(O)cc12
inactive: [1] | [2] | [5] | [7]

CN1CCC2(CCN3CCc4c(oc5ccccc45)C3C2)N(C)C1=O (stereo not given)
inactive: [1] | [2] | [5] | [6]

O=C(O)CCC(=O)N1CCCC1C(=O)O (stereo not given)
not listed: [2] | [7]
inactive: all other assays above

CCCCOC(=O)NS(=O)(=O)c1sc(CC(C)C)cc1-c1ccc(Cn2c(CC)nc3c(C)cc(C)nc32)cc1
inactive: [5]
active: [1] 11.2 µM | [8] 7.94 µM | [3] 12.6 µM

NC(=Nc1ccccc1)NC(=O)c1nc(Cl)c(N)nc1N
inactive: [5] | [6] | [7]
active: [1] 8.91 µM | [8] 7.08 µM | [3] 7.94 µM

CCCOC(=O)c1c(-c2ccccc2)nc(CC)c(C(=O)SCC)c1CCC
inactive: [5] | [6]
active: [1] 12.6 µM | [8] 10 µM | [3] 17.8 µM

Cc1nc(N=Nc2ccc(S(=O)(=O)O)cc2S(=O)(=O)O)c(COP(=O)(O)O)c(C=O)c1O
not listed: [2] | [6]
inactive: all other assays above
